# High-throughput results: PubChem, NMMLSC
# An excerpt weighted towards active compounds, which were near 1.2% of everything screened.
# RGS16-Gao HTS = modulates binding between human RGS16 and Galphao. O15492+P09471. bead-based flow cytometry RGS16-Galphao binding, fluorescence; actives lie on both sides. binding response (% of control), % at 10 µM. hit rate 0.38% among 220,000. AID 1441;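 note: Galphao activated by GDP with aluminum fluoride before binding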
# Avidin bead fluor = avidin bead compound fluorescence profile. hit rate 0.38% among 220,000. AID 1775. Avidin beads, compound fluorescence 488/530 nm, flow cytometry; hits give high values. fluorescence (KMESF) at 10 µM; in the data active = fluorescence above about 47
# RGS7-Gao reg = modulates binding of RGS7 to human Galphao; P09471; Multiplexed bead flow cytometry; actives lie on both sides; binding response (% of control), % at 10 µM; hit rate 0.35% among 220,000; AID 1439; in the data active = binding response below about 49% or above about 150%;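 note: fluorescent Galphao held in activated GDP-AlF4 state binding bead-coupled RGS7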
# RGS4-Gao reg = human RGS4-Galphao interaction regulation | Multiplexed bead flow cytometry, RGS4-Galphao binding; actives lie on both sides | AID 1415 | hit rate 0.33% among 220,000 | P09471 | binding response (% of control), % at 10 µM; in the data active = binding response below about 49% or above about 150%; inactive = in between;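 note: fluorescent Galphao activated with aluminum fluoride binding bead-coupled RGS4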
# RGS8-Gao = modulates binding of RGS8 to human Galphao; P09471; multiplexed bead flow cytometry; actives lie on both sides; response (percent of control binding), % at 10 µM; hit rate 0.34% among 220,000; in the data active = response below about 60% or above about 140%; inactive = in between;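 note: Galphao activated as the GDP aluminium fluoride complex binding bead-coupled RGS8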
# GSH fluor = compound fluoresces at 488/530 nm on GSH beads | GSH beads flow cytometry, compound fluorescence 488/530 nm; hits give high values | fluorescence (KMESF) at 10 µM | hit rate 0.25% among 190,000 | AID 1776; in the data active = fluorescence above about 89;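 note: glutathione beads carrying GST-tagged Bcl family fusion proteins plus one bare bead set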
# RGS4-Gao HTS = regulators of human RGS4-Galphao interaction; hit rate 99% among 1,600; RGS4–Galpha-o binding response, % at 10 µM; shares compounds with RGS16-Gao HTS; AID 1504; multiplexed bead flow cytometry, RGS–Galpha-o binding;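 note: fluorescently labeled Galpha-o bound to GDP with aluminium fluoride binding biotinylated RGS beads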
# Avidin counter = biotin-avidin bead binding disruption counter-screen; shares compounds with RGS16-Gao HTS; streptavidin beads, fluorescein-biotin binding, flow cytometry; inhibition, % at 10 µM; 1,700 tested, under 10 active;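 active = inhibition above 50%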;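 note: median green fluorescence of gated singlet beads compared with DMSO control wells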
# RGS8-Gao single = confirmation of regulators of human RGS8-Galphao interaction | bead-based flow cytometry RGS8-Galphao binding, fluorescence; actives lie on both sides | shares compounds with RGS16-Gao HTS | hit rate 3% among 1,700 | AID 1836 | binding response (% of control), % at 10 µM; in the data active = binding response below about 72% or above about 130%; inactive = in between;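 note: Galphao activated as GDP AlF4 complex before binding bead RGS8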
# RGS7-Gao confirm = confirmation of regulators of human RGS7-Galphao interaction; response (percent of control binding), % at 10 µM; bead-based flow cytometry RGS7-Galphao binding; actives lie on both sides; hit rate 7.8% among 1,700; AID 1837; shares compounds with RGS16-Gao HTS; in the data active = response below about 75% or above about 130%; inactive = in between;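 note: fluorescent Galphao activated with GDP and aluminum fluoride binding bead-coupled RGS7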
# RGS16-Gao single = confirmation of regulators of human RGS16-Galphao interaction; shares compounds with RGS16-Gao HTS; bead-based flow cytometry, RGS16-Galphao binding; actives lie on both sides; response (% of control binding), % at 10 µM; hit rate 4% among 1,700; AID 1838; in the data active = response below about 74% or above about 130%; inactive = in between;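 note: Galphao activated as the GDP aluminium fluoride complex binding bead-coupled RGS16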
# RGS4-Gao confirm = confirmation of regulators of human RGS4-Galphao interaction | AID 1840 | RGS4-Galphao binding, multiplexed bead flow cytometry; actives lie on both sides | hit rate 4% among 1,700 | binding response (% of control), % at 10 µM | shares compounds with RGS16-Gao HTS; in the data active = binding response below about 74% or above about 130%; inactive = in between
# RGS19-Gao single = confirmation of regulators of human RGS19-Galphao interaction. shares compounds with RGS16-Gao HTS. bead-based flow cytometry RGS19-Galphao binding; actives lie on both sides. response (percent of control binding), % at 10 µM. hit rate 5% among 1,700. AID 1841; in the data active = response below about 50% or above about 160%; inactive = in between
# A number is an active result; n = inactive; u = inconclusive; x = not tested or not shown; [ ] = another dose, or the depositor's remark. Unless noted, the rule behind the calls is not given here.
SMILES,RGS16-Gao HTS,Avidin bead fluor,RGS7-Gao reg,RGS4-Gao reg,RGS8-Gao,GSH fluor,RGS4-Gao HTS,Avidin counter,RGS8-Gao single,RGS7-Gao confirm,RGS16-Gao single,RGS4-Gao confirm,RGS19-Gao single
Oc1ccc(/C=C/c2nc(-c3ccccc3O)n(-c3ccccc3)n2)cc1,n,n,n,n,n,n,x,x,x,x,x,x,x
CCC(=O)NC(=S)Nc1ccc(NC(=S)NC(=O)c2ccc(C)cc2)cc1,n,n,n,n,n,n,x,x,x,x,x,x,x
COc1ccccc1OCCCCOc1ccccc1C(C)=O,6.0,n,7.4,18.1,15.2,n,x,n,n,n,n,n,n
Cc1ccc(CSCC(=O)NCc2ccc3c(c2)OCO3)cc1,n,n,u,n,n,x,x,x,x,x,x,x,x
CCc1cc2c(=O)c(-c3cnn(-c4ccccc4)c3)c(C)oc2cc1OCC(=O)Nc1cccc(C)c1,257[activator],n,n,n,n,n,109,n,n,n,n,n,n
O=C(NCC1(c2ccccc2)CCCC1)C(=O)N1CCOCC1,21.4,n,n,n,n,n,83.4,n,n,n,n,n,n
C=CCOC(=O)C(=O)/C=C/c1c(C)n(C)n(-c2ccccc2)c1=O,n,n,154[activator],150[activator],n,n,x,n,n,n,n,n,n
C=CCN1C(=O)C2(NNc3ccccc3O2)c2ccccc21 (stereo not drawn),n,n,n,n,n,n,x,x,x,x,x,x,x
COc1ccc(-c2nnn(CCc3nn[nH]n3)n2)cc1OC,n,n,n,n,n,n,x,x,x,x,x,x,x
Cc1cccc(N2C(=O)CS/C2=N\NC(=O)c2cccnc2)c1C,n,n,n,n,n,n,x,x,x,x,x,x,x
O=C(NC1CCCC1)C(c1ccsc1)N(C(=O)Cc1cccs1)c1ccccc1 (stereo not drawn),n,n,n,n,n,n,x,x,x,x,x,x,x
Cc1cc2c3c(ccc(C)c3n1)N=CN2c1ccccc1,x,x,x,x,x,n,x,n,n,n,n,n,n
CCOC(=O)CCC(=O)Nc1cccc([N+](=O)[O-])c1,n,n,n,n,n,n,x,x,x,x,x,x,x
Cc1ccc(CNC(=O)Cn2cccc2C(=O)c2ccccc2)cc1,x,x,n,n,x,n,x,n,n,n,n,n,n
Cc1nc2cc(C(=O)OCC(=O)Nc3cccc(Cl)c3)ccc2n1-c1ccccc1,n,n,n,n,n,n,x,x,x,x,x,x,x
O=C(CSc1nnc(-c2ccncc2)o1)Nc1ccccc1Cl,250[activator],130,215[activator],n,n,n,133,n,n,n,n,n,n
O=C1NCC(O)=C1C=NC12CC3CC(CC(C3)C1)C2,n,n,n,n,n,n,x,n,n,n,n,n,n
CCOC(=O)C(=Cc1ccc(-n2ccnc2)cc1)C(=O)OCC,-2.5,n,u,4.6,6.7,n,x,n,n,n,n,n,n
O=C(CSc1nnnn1-c1ccccc1)Nc1ccc(Cl)cc1,n,n,n,n,n,n,x,x,x,x,x,x,x
COCCNC(=O)c1ccc(C(=O)NCCOC)s1,x,x,x,233[activator],x,n,x,n,n,n,n,n,n
